High-throughput results from PubChem.
POLI inh – qHTS for Inhibitors of Polymerase Iota; DNA polymerase iota (Homo sapiens), Q9UNA4; Pol iota fluorescent replication assay, 10 min; Potency, µM (highest dose often 115 µM), for the others: at the top dose activity, negative = inhibition, most hits filed as inhibitors; 390,000 compounds, 1% hits
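Pol iota at 10 nM preincubated 15 min with compounds at room temperature; reaction started with fluorescent substrate, 50 nM final. Fluorescence read kinetically at 0 and 10 min; buffer-only wells as negative control.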
WRN helicase inh – qHTS for Inhibitors of WRN Helicase | Potency, µM (titrated, usually from 114 µM), inactives show at the highest dose activity change, negative = inhibition, hits mostly inhibitors | 360,000 compounds, 0.46% hits | Bifunctional 3'-5' exonuclease/ATP-dependent helicase WRN (Homo sapiens), Q14191 | WRN helicase unwinding, fluorescent forked duplex, kinetic; also: % is scaled to controls: 0 for no effect and ±100 for the full control effect; nearly all actives have a fitted effect of over 55% in size
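Kinetic fluorescence helicase assay: unwinding of a quenched forked DNA duplex (100 nM final) with 2 mM ATP final raises red fluorescence (525/598 nm). Compounds sat 15 min at room temperature with 20 nM WRN beforehand.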
POLK inh – qHTS for Inhibitors of Polymerase Kappa. AID 588579, 2011. 400,000 compounds, 0.53% hits. Potency, µM (doses to about 107 µM), without a hit: at the highest dose activity, negative = inhibition, most hits filed as inhibitors. purified Pol kappa, fluorescent DNA synthesis assay, 10 min. DNA polymerase kappa (Homo sapiens), Q9UBT6; also: % is scaled to controls: 0 for no effect and ±100 for the full control effect
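Pol kappa 10 nM + cpd, 15 min RT; start w/ substrate 50 nM final; fluorescence kinetic read, 0 and 10 min. Neg ctrl: buffer, no enzyme.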
FEN1 inhibitor – qHTS Assay for the Inhibitors of Human Flap endonuclease 1 (FEN1); AID 588795, 2011; P39748; Potency, µM (highest dose often 114 µM), for inactives: at the highest dose activity change, negative = inhibition, usual class: inhibitors; Recombinant FEN1 flap cleavage, fluorescence, 15 min; 390,000 compounds, 0.35% hits; also: % is scaled to controls: 0 for no effect and ±100 for the full control effect; nearly all actives have a fitted effect of over 65% in size
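FEN1 at 10 nM preincubated with compounds 15 min at room temperature, then flap DNA substrate added at 50 nM final. Signal read at 0 and 15 min; concentration-response fitted with four-parameter Hill equation.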
Pol eta inh – qHTS for Inhibitors of Polymerase Eta; 390,000 compounds, 1.2% hits; DNA polymerase eta (Homo sapiens), Q9Y253; Potency, µM (doses to about 114 µM), inactives show top-dose activity change, negative = inhibition, hits mostly inhibitors; recombinant Pol eta, fluorescent DNA replication assay; AID 588591, 2011; also: % is scaled to controls: 0 for no effect and ±100 for the full control effect
Target sequence (Q9Y253 whole entry, looked up): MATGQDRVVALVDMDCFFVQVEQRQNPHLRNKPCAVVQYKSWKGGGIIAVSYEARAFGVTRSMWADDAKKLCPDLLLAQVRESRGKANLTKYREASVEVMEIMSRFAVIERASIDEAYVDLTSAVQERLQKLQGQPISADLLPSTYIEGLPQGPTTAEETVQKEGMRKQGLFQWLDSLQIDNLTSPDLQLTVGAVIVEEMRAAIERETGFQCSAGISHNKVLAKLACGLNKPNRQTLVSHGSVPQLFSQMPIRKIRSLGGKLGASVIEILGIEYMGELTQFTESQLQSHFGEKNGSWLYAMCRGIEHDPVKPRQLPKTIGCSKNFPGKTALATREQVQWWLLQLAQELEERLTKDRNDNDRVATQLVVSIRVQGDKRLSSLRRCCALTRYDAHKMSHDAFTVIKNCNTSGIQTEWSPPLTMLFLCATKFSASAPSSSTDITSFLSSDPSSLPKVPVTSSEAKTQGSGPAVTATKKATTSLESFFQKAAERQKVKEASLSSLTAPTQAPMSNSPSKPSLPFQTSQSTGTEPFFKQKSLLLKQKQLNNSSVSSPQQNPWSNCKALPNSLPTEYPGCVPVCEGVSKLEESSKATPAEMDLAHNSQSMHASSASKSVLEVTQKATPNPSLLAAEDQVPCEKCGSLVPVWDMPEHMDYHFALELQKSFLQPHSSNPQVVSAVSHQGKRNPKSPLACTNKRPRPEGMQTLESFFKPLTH
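Pol eta (10 nM) was preincubated with compounds for 15 min at room temperature, after which fluorescent replication substrate (50 nM final) was added to start the reaction. Fluorescence was read kinetically at 0 and 10 min.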
POLB inh – qHTS Assay for Inhibitors of DNA Polymerase Beta | P06746 | Pol beta primer extension/strand displacement, fluorescence kinetic | Potency, µM (highest dose often 114 µM), for inactives: top-dose activity change, negative = inhibition, hits mostly inhibitors | 340,000 compounds, 1.3% hits | AID 485314, 2010; also: % is scaled to controls: 0 for no effect and ±100 for the full control effect
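Pol beta (10 nM) was preincubated with compound for 15 min at room temperature. The reaction was then started with 50 nM substrate and read immediately and after a further 10 min at room temperature.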
* marks the source's active call; other numbers are inactive results; u = inconclusive; x = no result shown; [ ] = remark or other dose. Most compounds without a hit are left out; they make up all but 2.4% or so of the library. Calls follow the shape of the dose curve; as a rule, active = well fitted curve in the direction sought with a large enough effect; inconclusive = small, poorly fitted or top-dose-only effect, or another doubt; inactive = no such curve, though single readings can be large; an effect the other way counts as inactive or inconclusive. Potency is read from the fitted curve at half-maximal effect.

SMILES	POLI inh	WRN helicase inh	POLK inh	FEN1 inhibitor	Pol eta inh	POLB inh
Cc1ccc(NC(=O)c2ccc3c(c2)NC(=O)c2ccccc2S3)cc1	-17%	x	1%	-10%	-19%	12%
O=C(N/N=C/c1cccc([N+](=O)[O-])c1)c1cc(-c2ccccc2)nc2ccccc12	-1%	1%	-1%	-16%	-7%	11%
NC(=O)CCCCn1ccc(NC(N)=NCC(F)(F)F)n1	x	x	-3%[19.4 µM]	x	x	x
CCN(CC)c1ccc2nc3c4ccccc4c(=O)cc-3oc2c1	60%	u	-16%[60.1 µM]	u	-24%	u
Cc1ccc(NC(=O)c2cc(-c3ccco3)nc3ccccc23)cc1S(=O)(=O)N1CCOCC1	16µM*	u	-41%	-1%	u	14µM*
CCc1ccc(NC(=O)C2CCN(C(=O)N3CC(CC)Oc4ccccc43)CC2)cc1 (stereo not given)	3%	x	-12%	2%	-11%	-16%
COc1cc(OC)c(/C=C/c2cc3ccccc3c[n+]2C)c(OC)c1	u	x	-32%	u	x	x
Nc1cc(C(=O)O)c(Oc2ccc(Cl)cc2Cl)cc1C(=O)O	-4%	-7%[57.1 µM]	-16%	-5%	u	22µM*
CCOC(=O)c1ccc(CNc2ncnc3nc[nH]c23)cc1	u	x	u	-16%	x	x
COc1ccc(S(=O)(=O)N(C(=O)c2ccco2)c2cc3sc(=O)oc3c3ccccc23)cc1	u	45µM*	-14%	-35%	-12%	-8%
COC(=O)/C=C1/SC(=Nc2ccc(Cl)c(Cl)c2)NC1=O	-26%	-10%[11.6 µM]	-10%	12%	79µM*	24%
CC(C)(C)n1ncc2c(=O)n(Cc3ccc(Cl)cc3C(F)(F)F)cnc21	-22%	x	-12%	7%	x	x
CC(=O)c1cccc(NC(=O)Cc2cccs2)c1	-18%	-10%[57.1 µM]	u	13%	u	32µM*
O=C1/C(=C\c2ccccc2)SC(=S)N1CCC(=O)N1CCCCC1CCO (stereo not given)	21%	-2%	6%	-13%	5%	32%
COC(=O)c1ccc(CSc2nnc(NC(=O)C3CC(=O)N(c4ccc5c(c4)OCCO5)C3)s2)cc1 (stereo not given)	u	-31%	-28%	2%	u	28µM*
Cc1sc2nc(SCC(=O)Nc3c(C)n(C)n(-c4ccccc4)c3=O)n(C)c(=O)c2c1C	u	-15%	-27%	-8%	u	20µM*
O=C(CN(CCc1c[nH]c2ccccc12)S(=O)(=O)c1ccccc1)N1CCCCCC1	-7%	x	-3%	1%	x	x
COc1ccc(/C=C/C(=O)OCc2cc(=O)n3c(n2)sc2ccccc23)cc1	71%	-8%	-11%	2%	-2%	u
O=C1C=C(c2ccccc2)OC(c2ccccc2)O1 (stereo not given)	116%	-1%	-20%	2%	-24%	11µM*
Cc1ccc(CNC(=O)c2oc3ccc(S(=O)(=O)N4CCC(C)CC4)cc3c2C)cc1	21%	x	-4%	u	-13%	23%
CC(C)(C)C(=O)Cn1ncc(Cl)c(Cl)c1=O	12%	-3%	-20%	18%	-4%	-2%
CC(Sc1nnc2c(n1)[nH]c1ccccc12)C(=O)NC1CCCCC1 (stereo not given)	14%	-33%	-4%	-14%	-1%	45µM*
COCc1nn2cc(-c3ccc(C)cc3)nc2s1	-7%	x	-9%	2%	-6%	-19%
N#Cc1ccc(OCC(=O)Nc2nc(-c3cccnc3)cs2)cc1	u	-5%[11.6 µM]	-20%	-2%	50µM*	x
O=S(=O)(c1ccc(Br)cc1)c1nc(-c2ccco2)oc1SCc1ccccc1Cl	79µM*	x	u	0%	-1%	13%
SMILES	POLI inh	WRN helicase inh	POLK inh	FEN1 inhibitor	Pol eta inh	POLB inh
N#C/C(=C(/O)CCl)c1nc2c(s1)CCc1ccccc1-2	u	u	-27%	u	35µM*	u
CCC(NC(=O)CCc1c(C)c2cc3c(C)c(C)oc3cc2oc1=O)C(=O)N[C@@H](Cc1ccccc1)C(=O)O (stereo not given in full)	8%	-25%	12%	-6%	u	32µM*
CC(C)Cc1ccc(S(=O)(=O)N2CCC(c3ccncc3)CC2)cc1	-28%	x	-3%[60.1 µM]	-9%	-19%	-21%
O=C(CCl)N(c1ccccc1)c1c[nH]c2ccccc12	19%	-2%[11.6 µM]	-11%	-2%	14µM*	-15%
Nc1nc(-c2ccco2)c(-c2ccco2)s1	u	-34%	-13%	-7%	u	u
Brc1cc(Br)c[n+](CCc2ccccc2)c1	-1%	x	-4%	17%	x	x
C/C=C\C=C/C(=O)Nc1cccc(C2=NOC3(C2)C[C@@H](C(N)=O)N(C(=O)c2ccccc2)C3)c1 (stereo not given in full)	x	x	x	x	x	0%
O=C(O)c1ccccc1-c1ccccc1C(=O)Nc1ccc2c(c1)[nH]c(=O)c1ccccc12	232%	-33%	-10%	-5%	50µM*	12%
O=C(COC(=O)c1ccc2ncsc2c1)Nc1ncc(Cl)cc1Cl	u	-29%	-6%	-6%	8.9µM*	0%
O=C(Nc1nc(-c2ccccn2)cs1)c1ccc([N+](=O)[O-])o1	22µM*	u	-19%	1%	35µM*	u
Cn1cccc1/C=N/NC(=O)c1cc2ccccc2cc1O	-10%	-29%	-6%	-7%	-22%	0%
Cc1cc(SCC(=O)c2cccc([N+](=O)[O-])c2)nc(=O)[nH]1	u	-13%[11.6 µM]	79µM*	u	20µM*	-25%
CN(C)CCN1C(=O)c2cccc3cc([N+](=O)[O-])cc(c23)C1=O	79µM*	-21%	u	20µM*	u	x
Cc1ccc(S(=O)(=O)Nc2cc(=O)[nH]c(SCC(=O)Nc3cccc(C)c3)n2)cc1	50µM*	-24%	u	-12%	1%	-2%
